From PubChem BioAssay
CYP2C19 inhib: blockers of cytochrome P450 2C19 activity – biochemical, luminescence, ADME assay, primary screen; 96,000 tested, 21% active; inhibition, % at 5 µM; P33261; CYP2C19 Supersomes, luciferin-H EGE luminescence, 30 min;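 active = CYP2C19 inhibition above a set limit at 5 µM in the primary screen, cut at about 50% in these data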
hDAT+cocaine: changed hDAT dopamine uptake under cocaine IC80, either direction, primary screen, cocaine antagonist project, cell-based, LLC-PK1 hDAT, [14C]-dopamine uptake, MLSMR; 110,000 tested, 1.3% active; Sodium-dependent dopamine transporter (Homo sapiens), Q01959; B-score at 10 µM; AID 449768, 2010; LLC-PK1 hDAT cells, [14C]-dopamine uptake with cocaine IC80; actives deviate in either direction;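 active = Z score or B-score, a plate-position-corrected score, falls beyond the plate's 99.7% confidence bounds, in either direction; inactive = both scores lie inside the 99.7% bounds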
Target sequence (Q01959 whole entry, looked up): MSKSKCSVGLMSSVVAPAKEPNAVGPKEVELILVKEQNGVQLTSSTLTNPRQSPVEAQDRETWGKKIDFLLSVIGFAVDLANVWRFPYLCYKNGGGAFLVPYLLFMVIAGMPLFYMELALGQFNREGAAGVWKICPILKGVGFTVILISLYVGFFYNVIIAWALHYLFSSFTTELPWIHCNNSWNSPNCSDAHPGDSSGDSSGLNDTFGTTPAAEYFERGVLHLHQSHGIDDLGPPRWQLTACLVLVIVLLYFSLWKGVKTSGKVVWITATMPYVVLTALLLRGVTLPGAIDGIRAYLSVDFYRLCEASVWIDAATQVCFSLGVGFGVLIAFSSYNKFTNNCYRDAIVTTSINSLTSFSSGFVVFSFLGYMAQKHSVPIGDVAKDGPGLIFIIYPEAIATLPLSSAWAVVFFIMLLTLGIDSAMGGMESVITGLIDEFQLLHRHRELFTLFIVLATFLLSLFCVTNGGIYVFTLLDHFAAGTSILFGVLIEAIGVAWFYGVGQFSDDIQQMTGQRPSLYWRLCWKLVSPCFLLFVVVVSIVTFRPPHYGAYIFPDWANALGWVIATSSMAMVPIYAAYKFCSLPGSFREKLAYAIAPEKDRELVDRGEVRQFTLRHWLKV
CYP2C9 activ: human CYP2C9 activators, primary screen, biochemical, luminescence; 96,000 tested, 1.4% active; recombinant CYP2C9, luciferin-H conversion; hits give high values; factor 1 = untreated enzyme, 0 = blocked; Cytochrome P450 2C9 (Homo sapiens), P11712; AID 1024, 2008; activation factor at 5 µM;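 active = activation factor of 2 or more for CYP2C9 at a 5 µM dose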
D1 allo mod: D1 CRE-luciferase signal change, two-sided – cell-based, HEK293 D1, dopamine EC30, D1 allosteric modulator project, primary screen; D(1A) dopamine receptor (Homo sapiens), P21728; dopamine EC30 potentiation; actives deviate in either direction; B-score at 10 µM; 58,000 tested, 5.9% active;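 active = luminescence count or its row- and column-corrected plate score outside the 99.7% band of the plate's sample wells, on either side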
CYP2C19 activ: human CYP2C19 activators, primary screen, biochemical, luminescence. Cytochrome P450 2C19 (Homo sapiens), P33261. recombinant CYP2C19, luciferin-H EGE luminescence; hits give high values; 0 = fully inhibited enzyme, 1 = untreated enzyme. activation factor at 5 µM. 96,000 tested, under 10 active. AID 1025, 2008;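 active = activation factor of at least 2 at 5 µM in the primary screen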
CYP2C9 inhib: blockers of cytochrome P450 2C9 activity – biochemical, luminescence, ADME assay, primary screen; P11712; CYP2C9 Supersomes, luciferin-H conversion; inhibition, % at 5 µM; 96,000 tested, 20% active; AID 777, 2007;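 active = blocking of liver enzyme CYP2C9 beyond about 50% at 5 µM, limit read from the data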
Each line names hits and unclear results; the compound was inactive in the other large screens. This is a sample that favours compounds with a hit; in the whole collection about 28% have one here.

CCCCn1nnnc1NCc1cccs1	CYP2C19 inhib 65
COC(=O)[C@@H]1C[C@@]2(O)[C@@H](O)[C@@H](O)[C@@H](O)C[C@H]2N1CC1CCCCC1	none (no result: CYP2C19 inhib, CYP2C9 activ, D1 allo mod, CYP2C19 activ, CYP2C9 inhib)
CC(SCc1ccccc1)C(=O)NC1CCCC1 (stereo not drawn)	CYP2C19 inhib 83.0, CYP2C9 inhib 74.2
Nc1ncnc2nc(SCc3ccccc3)[nH]c12	CYP2C19 inhib 69.8 (no result: D1 allo mod)
O=C(NC1(C(F)(F)F)NC(=O)N(Cc2cccnc2)C1=O)c1ccc(F)cc1 (stereo not drawn)	none (no result: D1 allo mod)
N#Cc1c(C(F)(F)F)cc(-c2ccccc2)nc1SCc1nc(N)nc(N2CCOCC2)n1	CYP2C19 inhib 81, CYP2C9 inhib 80
CCOC(=O)c1sc2nc(CC(=O)OC)nc(NCCN3CCOCC3)c2c1C	CYP2C19 inhib 54, CYP2C9 inhib 51
O=c1oc(-c2ccccc2F)nc2c1cnn2-c1ccccc1	none (no result: D1 allo mod)
N#Cc1c(N2CCN(C(=O)c3ccccc3)CC2)nc(-c2ccccc2)c2c1CCCC2	CYP2C19 inhib 62, CYP2C9 inhib 72 (no result: D1 allo mod)
CCn1c(SCC(=O)N2CCCc3ccccc32)nnc1-c1ccoc1C	none (no result: CYP2C19 inhib, CYP2C9 activ, D1 allo mod, CYP2C19 activ, CYP2C9 inhib)
Nc1nc(-c2ccc3ccccc3c2)c(C2(O)C(=O)Nc3c(Br)cc(F)cc32)s1 (stereo not drawn)	CYP2C19 inhib 92 (no result: D1 allo mod)
O=c1ccc(Oc2nc(N3CCOCC3)nc(N3CCOCC3)n2)n[nH]1	none (no result: D1 allo mod)
Cc1ccc(CNC(=O)[C@H](C)[C@H]2C[C@]2(C)[C@H](NC(=O)OCc2ccccc2)c2ccccc2)o1	none (no result: CYP2C19 inhib, CYP2C9 activ, D1 allo mod, CYP2C19 activ, CYP2C9 inhib)
CSc1ccc(C(=S)N2CCN(Cc3ccccc3)CC2)cc1	CYP2C19 inhib 52 (no result: D1 allo mod)
CN(C1=NC(=O)C(CC(=O)Nc2ccc(Br)cc2)S1)c1ccc(O)cc1 (stereo not drawn)	hDAT+cocaine -4, D1 allo mod -3.8, CYP2C9 inhib 62
CCc1ccc(S(=O)(=O)NCc2cn3cccc(C)c3n2)s1	none
CC(=O)NCCn1c(SCc2cc(F)ccc2F)nc2ccccc2c1=O	CYP2C19 inhib 76, CYP2C9 inhib 99 (no result: D1 allo mod)
O=C(Nc1cc(C(F)(F)F)ccc1N1CCOCC1)c1cccnc1	none
CC(C)COc1ccccc1C(=O)NC(CO)C(=O)O (stereo not drawn)	none (no result: D1 allo mod)
CCC(=O)Nc1cc(C)c(NC(=O)c2ccco2)cn1	none (no result: D1 allo mod)
CN1CCN(C(=O)CSc2nc(-c3cccs3)cc(-c3cccs3)c2C#N)CC1	CYP2C19 inhib 85.8, CYP2C9 inhib 78.2
CN1c2ccsc2C(O)=C(C(=S)Nc2ccccc2)S1(=O)=O	CYP2C9 inhib 78 (no result: D1 allo mod)
CC(C)(C)c1ccc(NC(=O)COC(=O)C2=COCCO2)cc1	none
COc1ccc(C2N=C(c3ccccc3)NC(c3ccccc3)=N2)cc1	none (no result: CYP2C19 inhib, CYP2C9 activ, D1 allo mod, CYP2C19 activ, CYP2C9 inhib)
COc1ccc(Nc2ncc(C(=O)N3CCN(c4ccc(F)cc4)CC3)c3ccccc23)cc1	CYP2C19 inhib 61, CYP2C9 inhib 66 (no result: D1 allo mod)
O=C(CSc1ccc2nnc(-c3ccccn3)n2n1)Nc1ccc2c(c1)OCO2	none
O=C(CCN1CCN(c2ccccc2)CC1)Nc1nccs1	none
CC1CCN(S(=O)(=O)c2ccc(C(=O)Nc3sccc3C(N)=O)cc2)CC1	CYP2C19 inhib 51.6, CYP2C9 inhib 58.7 (no result: D1 allo mod)
CN(C)CCCNS(=O)(=O)c1cc(Cl)ccc1Cl	none
CCc1nn(-c2cc(Cl)ccc2OC)c2c1C(=O)CCC2	none (no result: D1 allo mod)
CC(C)C(NC(=O)C1CCC(C(C)(C)C)CC1)C(=O)NCc1cccnc1 (stereo not drawn)	CYP2C19 inhib 52, CYP2C9 inhib 51 (no result: D1 allo mod)
O=C(CN1CCN(C(=O)c2ccccc2)CC1)Nc1ccc(Br)cn1	none
COc1ccc(S(=O)(=O)CC(O)CN2CCCC2=O)cc1 (stereo not drawn)	none (no result: D1 allo mod)
CC1=CC(C)(C)n2c(O)c(C3=NC(=S)NC3=O)c3cc(OC(=O)c4cccc5ccccc45)cc1c32	none (no result: hDAT+cocaine, D1 allo mod)
CN(Cc1ccccc1)C(=O)Cn1cccc1C(=O)c1ccccc1	CYP2C19 inhib 70 (no result: D1 allo mod)
CCn1ccnc1C(O)c1ccc(N(C)C)cc1 (stereo not drawn)	CYP2C19 inhib 62 (no result: D1 allo mod)
CCOC(=O)c1c(NC(=O)CSc2n[nH]c(-c3ccco3)n2)sc(C)c1C	D1 allo mod 6.88, CYP2C9 inhib 88.3
Cc1cc(C)nc(NS(=O)(=O)c2ccccc2)n1	none
Cc1ccc(N2C(=O)CC3(CC4C=CC3C4)C2=O)cc1 (stereo not drawn)	CYP2C9 inhib 81
O=c1n(Cc2ccccc2F)c2ccccc2n1Cc1ccccc1F	none (no result: CYP2C19 inhib, CYP2C9 activ, D1 allo mod, CYP2C19 activ, CYP2C9 inhib)
Cc1ccc(/C=C/c2nnc(-c3ccccc3)o2)cc1	none (no result: D1 allo mod)
C#CCn1c(S(=O)(=O)Cc2ccc(C)cc2)nc(-c2ccccc2)c1-c1ccccc1	CYP2C19 inhib 61.4, CYP2C9 inhib 67.0 (no result: D1 allo mod)
O=S(=O)(NCC(c1cccnc1)N1CCN(c2ccc(F)cc2)CC1)c1cccs1 (stereo not drawn)	CYP2C19 inhib 88.1, CYP2C9 inhib 57.6
CC1CC(C)CN(C(=O)CNS(=O)(=O)c2ccc(Br)s2)C1 (stereo not drawn)	none (no result: D1 allo mod)
Cc1ccccc1NC(=O)C(=O)NCCc1c[nH]c2ccccc12	none (no result: CYP2C19 inhib, CYP2C9 activ, D1 allo mod, CYP2C19 activ, CYP2C9 inhib)
CCOc1ccccc1-n1c(SCC(=O)Nc2nccs2)nnc1-c1ccoc1C	CYP2C19 inhib 76.3, CYP2C9 inhib 79.4
CCCCCCCCCCCCN1[C@@H](CC(=O)OC)c2cc(F)ccc2S1(=O)=O	none (no result: CYP2C19 inhib, CYP2C9 activ, D1 allo mod, CYP2C19 activ, CYP2C9 inhib)
CCOC(=O)CSc1nc2cc(C(=O)NCC3CCCO3)ccc2c(=O)n1Cc1ccco1 (stereo not drawn)	CYP2C9 inhib 72
O=C(N/N=C/c1ccc(O)cc1)c1ccc(COc2cc(Cl)ccc2Cl)o1	none (no result: D1 allo mod)
CC(=O)N(C(C)=O)C1=C(C#N)C2(CCCCC2)Cc2ccccc21	none (no result: D1 allo mod)
CC1(C)Cc2c(C#N)c(NCC3CCCO3)nc(-c3ccco3)c2CO1 (stereo not drawn)	CYP2C9 inhib 53.8 (no result: D1 allo mod)
Cc1ccc2c(c1)N(CCC(=O)NC(C)C)C(=O)CO2	none (no result: D1 allo mod)
O=C(CCCOc1ccccc1)Nc1ccncc1	CYP2C19 inhib 99, CYP2C9 inhib 97
Cc1cc(C)n(CCc2nc3c4ccccc4nc(SCc4ccc(C#N)cc4)n3n2)n1	none (no result: CYP2C19 inhib, hDAT+cocaine, CYP2C9 activ, CYP2C19 activ, CYP2C9 inhib)
Cc1ccc(C(C)C)c(OCCCN2CC(C)OC(C)C2)c1 (stereo not drawn)	CYP2C19 inhib 76
CC(=O)c1cn(CC(=O)NCc2cccnc2)c2ccccc12	CYP2C19 inhib 77.3, CYP2C9 inhib 83.3
Cc1ccc(C)c(OCCCC(=O)Nc2nccs2)c1	none (no result: D1 allo mod)
O=C(Nc1ccccc1)C1=C[C@@H](C2CCCCC2)C[C@@H](OCc2ccc(CO)cc2)O1	none (no result: CYP2C19 inhib, CYP2C9 activ, D1 allo mod, CYP2C19 activ, CYP2C9 inhib)
